Source: PubChem
Tau FP inhib: blocks human tau fibril formation measured by polarization; hit rate 0.39% among 280,000; P10636; K18 P301L tau heparin fibrillization, Alexa594 FP, 6 h; AID 1468; Potency, µM (top dose mostly 57.7 µM), inactives show at the highest dose activity, negative = inhibition, actives largely listed as inhibitors; further: potency means the concentration at half of the fitted maximal effect; nearly all actives have a fitted effect of over 55% in size
Target sequence (P10636 561-689 P618L limits assumed): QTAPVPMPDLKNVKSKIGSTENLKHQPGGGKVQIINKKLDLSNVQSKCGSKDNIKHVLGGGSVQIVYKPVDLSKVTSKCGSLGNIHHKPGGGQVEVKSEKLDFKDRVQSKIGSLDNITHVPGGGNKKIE
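Compound effects on tau fibrillization are measured by Alexa 594 fluorescence polarization (ex 555, em 632 nm). K18 P301L tau is used at 15 uM with 0.24 uM labeled tracer, and 20 uM heparin induces aggregation over 6 hr at 37 C.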
Tau fibril ThT: tau fibrillization inhibition (ThT binding); P10636; recombinant tau K18 P301L, heparin-induced fibrillization, ThT fluorescence; Potency, µM (titrated, usually from 57.4 µM), inactives show at the highest dose activity, negative = inhibition, actives largely listed as inhibitors; hit rate 2.1% among 270,000; further: potency means the concentration at half of the fitted maximal effect; nearly all actives have a fitted effect of over 55% in size
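Fibril formation assay: tau K18 P301L at 15 uM with trace Alexa 594 label, heparin inducer 20 uM, pH 7 sodium acetate buffer, 37 C for 6 hr; endpoint ThT signal.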
Coupling enz: coupling enzyme interference in Giardia aldolase counter-screen; hit rate 0.67% among 290,000; activity change, negative = inhibition, % at 58.2 µM, hits read low; coupling enzyme system counterscreen, AmpLite Red fluorescence; AID 2472; in the data active means activity change below about -30%
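First, compound is pin-transferred into glyceraldehyde-3-phosphate coupling-enzyme reagent at 57.5 uM final and held 10 min at RT. Next, substrate, coupling system and AmpLite Red are added. After 20 min RT, fluorescence (525/598 nm) is read.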
Tau fluor cs: counter-screen for tau fibril formation inhibitors | tau K18 P301L Alexa594 fluorescence, heparin fibrillization | Potency, µM (titrated, usually from 57.7 µM), for inactives: top-dose activity change, negative = decrease | hit rate 0.93% among 280,000 | AID 1463; further: potency means the concentration at half of the fitted maximal effect; nearly all actives have a fitted effect of over 55% in size
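Human tau K18 P301L (15 uM unlabeled, 0.24 uM Alexa 594-labeled) in 100 mM sodium acetate pH 7 with 20 uM heparin, 6 hr at 37 C. ThT 30 uM added, 1 hr ambient; Alexa 594 FP and total fluorescence read at 555/632 nm.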
* hit, by the source's call; [ ] = another dose, or the depositor's remark. This is a sample that favours compounds with a hit; in the whole collection about 2.7% have one here. Unless noted, the call rests on the fitted dose curve; in most records, active means well fitted curve in the direction sought with a large enough effect; inconclusive means small, poorly fitted or top-dose-only effect, or another doubt; inactive means no such curve, though single readings can be large; an effect the other way counts as inactive or inconclusive. On the % scale 0 is the no-effect control and ±100 the full control effect.

`Cc1cc(-c2nn(-c3ccccc3F)cc2CN2CCCC(CO)C2)c(C)s1` (configuration not stated) gave Tau FP inhib 8%, Tau fibril ThT 7.9µM*, Coupling enz 1 and Tau fluor cs -15%.
`CCc1cc(-c2n[nH]c(C)c2Oc2ccc(C(C)C)cc2)c(O)cc1O` gave Tau FP inhib inconclusive, Tau fibril ThT 28µM*, Coupling enz -5 and Tau fluor cs 7.1µM*[quencher].
For CCc1ccc2oc(-c3cc(NC(=O)c4cccs4)ccc3Cl)nc2c1 the results were Tau FP inhib 13µM*, Tau fibril ThT -8% and Tau fluor cs inconclusive.
Screening Cc1ccccc1Nc1nc(-c2sc(NC(=O)c3ccco3)nc2C)cs1 returned Tau FP inhib 4%, Tau fibril ThT inconclusive, Coupling enz -19 and Tau fluor cs inconclusive.
CCOc1ccc(N(CC)S(=O)(=O)N2CCCC(C(=O)NCCc3ccccc3OC)C2)cc1 (configuration not stated) was read as Tau FP inhib 14%, Tau fibril ThT -12% and Tau fluor cs -2%.
`CC(C)(C)c1ccc(C(=O)NN=C2CCCC2)cc1` gave Coupling enz 0.
For c1ccc2[nH]c(CN3CCOCC3)nc2c1 the results were Tau FP inhib -1%, Tau fibril ThT 5%, Coupling enz 3 and Tau fluor cs -2%.
For Cc1nn(-c2ccccc2)c2sc(C(=O)Nc3cccc(Br)c3)cc12 the results were Tau FP inhib 7.9µM*, Tau fibril ThT inconclusive and Tau fluor cs inconclusive.
For Cc1nc2ccc(-c3nc4ccc(N)cc4[nH]3)cc2[nH]1 the results were Tau FP inhib 5%, Tau fibril ThT 16µM*, Coupling enz -1 and Tau fluor cs inconclusive.
For Cc1nn(C(=O)c2ccccc2F)c(C)c1S(=O)(=O)N1CCCCCC1 the results were Tau FP inhib 11%, Tau fibril ThT inconclusive and Tau fluor cs -8%.
Screening CCC(=O)c1ccc(Oc2ccc(C(=O)c3ccc(C)cc3)cc2[N+](=O)[O-])cc1 returned Tau FP inhib 0%, Tau fibril ThT -7%, Coupling enz -6 and Tau fluor cs -23%.
For Cc1ccc(-c2nnc(Nc3ccc(O)cc3)c3ccccc23)cc1S(=O)(=O)N1CCCCC1 the results were Tau FP inhib 17%, Tau fibril ThT -2% and Tau fluor cs 4.5µM*[quencher].
Screening O=C1C=CC(=O)C(C2=C3C(=O)N(CCc4ccccc4)CC(=O)N3CCC2)=C1 returned Tau FP inhib inconclusive, Tau fibril ThT 16µM*, Coupling enz -55* and Tau fluor cs inconclusive.
Cc1ccc(Cn2c(C(=O)Nc3ccc(Cl)cc3)cc3sccc32)cc1 was read as Tau FP inhib inconclusive, Tau fibril ThT -8% and Tau fluor cs inconclusive.
For COc1ccc(-c2oc(NC(=O)CCl)c(C#N)c2-c2ccc(OC)cc2)cc1 the results were Tau FP inhib -15%, Tau fibril ThT 25µM*, Coupling enz -5 and Tau fluor cs 16µM*[quencher].
Screening COc1ccc(-c2nc3ccc(N4CCCC4)cc3c(=O)[nH]2)cc1OC returned Tau FP inhib 3%, Tau fibril ThT 2.2µM*, Coupling enz 0 and Tau fluor cs inconclusive.
For COc1ccc(NC(=O)Nc2nc3c(s2)CCCC3)cc1 the results were Tau FP inhib 5%, Tau fibril ThT inconclusive, Coupling enz -1 and Tau fluor cs 18µM*[quencher].
Screening Cc1ccc(-n2nc3c(=O)n(CC(=O)NC(C)C)nc(C)c3c2C)cc1 returned Tau FP inhib 1%, Tau fibril ThT 13% and Tau fluor cs 6%.
`C/C(=N\Nc1nc2ccccc2[nH]1)c1ccccn1` gave Coupling enz -8.
For Cc1cc(C)c2[nH]c(=O)c(C(c3nnnn3CC3CCCO3)N3CCC(C)CC3)cc2c1 (configuration not stated) the results were Tau FP inhib -13%, Tau fibril ThT -24%, Coupling enz -4 and Tau fluor cs -15%.
`CCN(CC)Cc1cc(O)c(CN(CC)CC)cc1O` gave Tau FP inhib inconclusive, Tau fibril ThT 11µM*, Coupling enz -33* and Tau fluor cs inconclusive.
For Cc1ccc(C2CC(=O)N(Cc3ccccc3F)c3c2c(C)nn3-c2nc(C)cc(C)n2)cc1 (configuration not stated) the results were Tau FP inhib 0%, Tau fibril ThT -16% and Tau fluor cs -13%.
Screening CN(C)S(=O)(=O)N1CCN(c2ccc([N+](=O)[O-])c(NC3CC3)c2)CC1 returned Tau FP inhib 6%, Tau fibril ThT inconclusive, Coupling enz -3 and Tau fluor cs -17%.
Cc1cc(Nc2ccccc2)nc(-c2ccccc2O)n1 was read as Tau FP inhib 28µM*, Tau fibril ThT inconclusive, Coupling enz -2 and Tau fluor cs 11µM*[quencher].
Screening CCOC(=O)N1C/C(=C\c2ccccc2)C(=O)/C(=C/c2ccccc2)C1 returned Tau FP inhib inconclusive, Tau fibril ThT 14µM*, Coupling enz -1 and Tau fluor cs -10%.
Screening CCCn1c(SCc2nc(-c3ccccc3C)no2)nnc1-c1ccc(Cl)cc1 returned Tau FP inhib 6%, Tau fibril ThT -14% and Tau fluor cs -11%.
For CCCCC[n+]1ccn(C2=C([O-])c3ccccc3C(=O)/C2=N\S(=O)(=O)c2ccccc2)c1 the results were Tau FP inhib -4%, Tau fibril ThT inconclusive and Tau fluor cs -24%.
Screening CCOC(=O)c1ccc(N=c2ssnc2Cl)cc1 returned Tau FP inhib inconclusive, Tau fibril ThT 28µM*, Coupling enz 2 and Tau fluor cs -18%.
`CC1/C=C/C=C/C=C/C=C/C=C/C=C/C=C/C(OC2OC(C)C(O)C(N)C2O)CC2O[C@@](O)(CC(O)CC(O)C(O)CCC(O)CC(O)CC(=O)OC(C)[C@H](C)C1O)CC(O)C2C(=O)O` (some centres not stated) gave Tau FP inhib 4µM*, Tau fibril ThT 4µM*, Coupling enz -6 and Tau fluor cs inconclusive.
For CC(Oc1cc2oc(=O)c3c(c2cc1Cl)CCC3)C(=O)NCCN1CCOCC1 (configuration not stated) the results were Coupling enz 0.
`CC(C)c1ccc2oc(-c3cc(NC(=O)c4cccnc4)ccc3Cl)nc2c1` gave Tau FP inhib 7.9µM*, Tau fibril ThT 2% and Tau fluor cs inconclusive.
`O=C1/C(=C/c2cccc([N+](=O)[O-])c2)CSc2ccc(Cl)cc21` gave Tau FP inhib -16%, Tau fibril ThT -3%, Coupling enz 0 and Tau fluor cs -20%.
Screening Cc1ccc(C)c(-n2c(SCC(=O)NCC3CCCO3)nnc2-c2ccoc2C)c1 (configuration not stated) returned Tau FP inhib 28µM*, Tau fibril ThT inconclusive, Coupling enz 10 and Tau fluor cs -15%.
For O=C(N/N=C/c1ccc(-c2cccc(C(F)(F)F)c2)o1)c1ccccc1O the results were Tau FP inhib -11%, Tau fibril ThT -15%, Coupling enz -1 and Tau fluor cs -20%.
For CN(C)S(=O)(=O)c1cccc(CSCc2cccc(S(=O)(=O)N(C)C)c2)c1 the results were Coupling enz 9.
